From PubChem BioAssay (EPA / NIEHS)
Several values for one entry are separate records, joined by “and”; a condition that tells them apart may be missing. Equal values may be shown once. Some compounds were tested as several samples or in several runs, with calls that do not always agree. Activity calls are given as the source filed them. Rule for the calls: active = hit-call score of the fitted dose curve at least 0.9, where 1 is the maximum; inactive = score below 0.9.

These compounds were tested on Interleukin-8 (IL8), CXCL8 (gene 3576) (assay: BSK_3C_IL8: BioMAP Diversity Plus: 3C Assay for Interleukin-8 (IL8) Biomarker Activity (AID 2283020)). Conditions: primary human endothelial cells (HUVEC); actives raise or lower the signal.
Method: BSK_3C is a cell-based, multiplexed-readout assay that uses umbilical vein endothelium, a human vascular primary cell, with measurements taken at 24 hours after chemical dosing in a 96-well plate.BSK_3C_IL8 is an assay component measured in the BSK_3C assay. It measures IL-8 antibody related to regulation of gene expression using ELISA technology.Data from the assay component BSK_3C_IL8 was analyzed into 1 assay endpoint. This assay endpoint, BSK_3C_IL8, was analyzed with bidirectional fitting relative to DMSO as the negative control and baseline of activity. Using a type of binding reporter, gain or loss-of-signal activity can be used to understand changes in the signaling as they relate to the gene CXCL8. Furthermore, this assay endpoint can be referred to as a primary readout, because this assay has produced multiple assay endpoints where this one serves a signaling function. To generalize the intended target to other relatable targets, this assay endpoint is annotated to the cytokine intended target family, where the subfamily is interleukins.
The levels of cell surface (or secreted, indicated by the prefix "s") biomarker endpoints were measured by ELISA. Overt cytotoxicity to cells in confluent adherent cultures (all systems other than the BT system) was assessed by measuring total protein levels using sulforhodamine B (SRB) staining in parallel cultures at the time of biomarker measurements, indicated as SRB endpoints. For proliferation assays for adherent cell types, individual cell types are cultured at sub-confluence and relative cell numbers quantified by SRB staining at time points optimized for each system (48 h: 3C and CASM3C systems; 72 h: BT and HDF3CGF systems; 96 h: SAg system). SRB was performed by staining cells with 0.1% SRB after fixation with 10% TCA and reading wells at 560 nm.Viability and proliferation of PBMC (T cells) was quantified by Alamar Blue reduction for the SAg and BT systems. For PBMC viability (referred to as PBMC Cytotoxicity within the assay endpoint names), cells were plated (75,000/well in a 96-well plate) and then chemical samples added for 1 h before addition of activators, SEB and TSST-1 (20 ng/mL final concentration each). Cells were incubated for 90 h. Then, Alamar Blue (20 uL/well) (Invitrogen, Cat DAL1100) was added for 6 h, and the plates were read with a fluorescence microplate reader at 546/580 nm (excitation/emission). For PBMC proliferation, cells were plated and activated as above but incubated for only 16 h prior to addition of Alamar Blue. Plates were read after 6 h.
O=C(O)C(F)(F)C(F)(F)C(F)(F)C(F)(F)C(F)(F)C(F)(F)C(F)(F)C(F)(F)C(F)(F)F was tested, and the outcome was “inactive” and the AC50 was 53.6 µM (active) and 47 µM (active).
With CCOP(=S)(OCC)SCSC(C)(C)C the outcome was “inactive”.
For Cc1cc2c3c(c1)C(c1ccccc1)=N[C@@H](NC(=O)c1ccncc1)C(=O)N3CC2, the outcome was “inactive”.
With O=C(O)C(F)(F)C(F)(F)C(F)(F)C(F)(F)C(F)(F)F the outcome was “inactive”.
For ClC(Cl)=C(c1ccc(Cl)cc1)c1ccc(Cl)cc1, the AC50 was 32.1 µM (active).
C=CC(=O)NCNC(=O)C=C was tested, and the outcome was “inactive”.
O=C(NC(=O)c1c(F)cccc1F)Nc1cc(Cl)c(OC(F)(F)C(F)F)c(Cl)c1 was tested, and the outcome was “inactive”.
CCCCCCCCCc1ccc(O)cc1 was tested, and the AC50 was 15.5 µM (active).
With C[C@]12CCC(=O)C=C1CC[C@@H]1[C@@H]2CC[C@]2(C)C(=O)CC[C@@H]12 the outcome was “inactive”.
For Oc1c(Cl)c(Cl)c(Cl)c(Cl)c1Cl, the outcome was “inactive” and the AC50 was 20 µM (active).
O=C(O)C(F)(F)C(F)(F)C(F)(F)C(F)(F)C(F)(F)C(F)(F)C(F)(F)C(F)(F)F was tested, and the outcome was “inactive”.
In the case of Clc1ccc(Cl)cc1, the outcome is reported as “inactive”.
For CC(C)C(=O)OCC(C)(C)C(OC(=O)C(C)C)C(C)C (stereo not given), the outcome was “inactive”.
With O=C(NC(=O)c1cc(F)c(F)cc1Cl)Nc1cc(F)ccc1N1CCC(C(=O)O)CC1 the outcome was “inactive”.
In the case of COS(=O)(=O)OC, the outcome is reported as “inactive”.
In the case of CN(C)c1nc(=O)n(C2CCCCC2)c(=O)n1C, the outcome is reported as “inactive”.
With O=S(=O)(O)C(F)(F)C(F)(F)C(F)(F)C(F)(F)C(F)(F)C(F)(F)F the outcome was “inactive”.
For Nc1ccc(-c2ccc(N)cc2)cc1, the outcome was “inactive”.
CCOC(=O)C(O)(c1ccc(Cl)cc1)c1ccc(Cl)cc1 was tested, and the AC50 was 31.1 µM (active).
ClC1=C(Cl)[C@]2(Cl)[C@@H]3[C@@H]4C[C@@H]([C@H]5O[C@@H]45)[C@@H]3[C@@]1(Cl)C2(Cl)Cl was tested, and the outcome was “inactive”.
For Oc1ccc(Cl)cc1Cl, the outcome was “inactive”.
For Cc1ccccc1O, the outcome was “inactive”.
With CCCCCCCCCC[N+](C)(C)CCCCCCCCCC the AC50 was 4.54 µM (active).
With Cc1ccccc1CO[C@@H]1C[C@@]2(C(C)C)CC[C@]1(C)O2 the outcome was “inactive”.
With CCC(C)(CC)c1cc(NC(=O)c2c(OC)cccc2OC)on1 the outcome was “inactive”.
For COc1ccc(O)c(C(C)(C)C)c1, the outcome was “inactive”.
With Cc1cc(O)ccc1Cl the outcome was “inactive”.
CC1=C2C[C@H]3[C@@H](CC=C4C[C@@H](O)CC[C@@]43C)[C@@H]2CC[C@]12O[C@@H]1C[C@H](C)CN[C@H]1[C@H]2C was tested, and the outcome was “inactive”.
Cc1ccccc1[N+](=O)[O-] was tested, and the outcome was “inactive”.
With Cc1cc(-c2ccc(N)c(C)c2)ccc1N the outcome was “inactive”.
With CCCCCCCCOC(=O)c1ccccc1C(=O)OCCCCCCCC the outcome was “inactive”.
With NS(=O)(=O)C(F)(F)C(F)(F)C(F)(F)C(F)(F)C(F)(F)C(F)(F)C(F)(F)C(F)(F)F the AC50 was 32.8 µM (active) and 47.7 µM (active) and 53.4 µM (active).
CCC(=O)O[C@H]1CC[C@H]2[C@@H]3CCC4=CC(=O)CC[C@]4(C)[C@H]3CC[C@]12C was tested, and the AC50 was 27.3 µM (active).
With CCCCCCOC(=O)c1ccccc1C(=O)OCCCCCC the AC50 was 31.1 µM (active).
For CO/C=C(/C(=O)OC)c1ccccc1COc1cccc(C(F)(F)F)n1, the AC50 was 10.1 µM (active).
For c1cc2ccc3cccc4ccc(c1)c2c34, the outcome was “inactive”.
For Nn1cnnc1, the outcome was “inactive”.
For Cc1ccc(O)c(C)c1, the outcome was “inactive”.
